From PubChem
TDP1 block – TDP1 (human) enzyme inhibition; Q9NUW8; recombinant TDP1, AlphaScreen DNA substrate cleavage; Potency, µM (highest dose often 130 µM), without a hit: at the highest dose activity change, negative = inhibition, actives largely listed as inhibitors; hit rate 0.28% among 350,000; AID 485290; also: nearly all actives have a fitted effect of over 40% in size
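Enzyme-compound mixtures sat 15 min at room temperature, followed by a 5 min reaction with 15 nM final substrate and 10 min with AlphaScreen beads. Recombinant human Tdp1 was used at 1 nM final.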
DT40 TDP1 no CPT – qHTS for Inhibitors of human tyrosyl-DNA phosphodiesterase 1 (TDP1): qHTS in cells in absence of CPT. DT40 Tdp1-/- hTDP1 cells, no CPT, ATP luminescence, 48 h. Potency, µM (top dose mostly 46.2 µM), inactives show at the top dose activity change, negative = growth inhibition, most hits filed as inhibitors. hit rate 15% among 420,000. AID 686978, 2013; also: nearly all actives have a fitted effect of over 55% in size
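Chicken DT40 Tdp1-/- cells complemented with human TDP1, screened without camptothecin (DMSO vehicle only), 400 cells/well. Compounds pin-transferred, cells incubated at 37 °C for at least 48 hr. Growth read as ATP-dependent luminescence (CellTiter-Glo, 30 min at RT).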
VP16 counter – Gal4-VP16 reporter inhibition counter-screen; Drosophila S2 Gal4-VP16 UAS-luciferase, luminescence, 20 h; Potency, µM (titrated, usually from 53.6 µM), for the others: top-dose activity, negative = inhibition, actives largely listed as inhibitors; hit rate 3.5% among 310,000; AID 2546;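 also: Gal4-VP16 expression switched on by copper sulfate through the metallothionein promoter; nearly all actives have a fitted effect of over 50% in size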
TDP1 cell CPT – growth inhibition of DT40 Tdp1-/-;hTDP1 cells with camptothecin (screen for TDP1 inhibitors) | chicken DT40 Tdp1-/-;hTDP1 cells + 20 nM CPT, ATP luminescence, 48 h | Potency, µM (doses to about 46.2 µM), for inactives: top-dose activity change, negative = growth inhibition, actives largely listed as inhibitors | hit rate 12% among 420,000; also: nearly all actives have a fitted effect of over 55% in size
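Chicken DT40 Tdp1-/- cells stably complemented with human TDP1 were seeded at 400 cells/well in medium containing 20 nM camptothecin, exposed to pin-transferred compounds, and grown at 37 °C for at least 48 hr. Viability was read as ATP luminescence.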
RORg inh – inhibitors of mouse ROR gamma transcriptional activity | P51450 | Drosophila S2 Gal4-RORgamma UAS-luciferase reporter, 20 h | Potency, µM (doses to about 53.6 µM), inactives show at the top dose activity change, negative = inhibition, hits mostly inhibitors | hit rate 5.4% among 310,000; also: nearly all actives have a fitted effect of over 60% in size
Target sequence (P51450 whole entry, looked up, the tested form may be a part): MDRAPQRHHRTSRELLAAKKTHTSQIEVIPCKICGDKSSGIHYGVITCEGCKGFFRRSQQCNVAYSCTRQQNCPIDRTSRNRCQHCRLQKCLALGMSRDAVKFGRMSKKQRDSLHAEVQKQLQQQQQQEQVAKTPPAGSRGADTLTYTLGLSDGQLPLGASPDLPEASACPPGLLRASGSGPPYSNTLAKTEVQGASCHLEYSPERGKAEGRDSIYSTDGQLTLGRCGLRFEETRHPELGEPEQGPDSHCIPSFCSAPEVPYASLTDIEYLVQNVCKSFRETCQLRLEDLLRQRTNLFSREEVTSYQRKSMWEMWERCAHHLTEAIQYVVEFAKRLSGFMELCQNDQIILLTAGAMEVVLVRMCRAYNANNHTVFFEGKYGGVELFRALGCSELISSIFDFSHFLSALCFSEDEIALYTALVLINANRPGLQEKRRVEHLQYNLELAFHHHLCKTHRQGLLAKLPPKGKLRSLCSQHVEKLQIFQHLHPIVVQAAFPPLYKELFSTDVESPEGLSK
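Stable Schneider cell line, Gal4 DNA-binding domain fused to ROR gamma, UAS-luciferase. Cmpd 1 hr RT → CuSO4 700 uM final → 20 hr RT → luciferase reagent 10 min → luminescence.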
Numbers without * were called inactive; [ ] = another dose, or the depositor's remark. Rows were chosen to be rich in hits. Some 19% of all compounds tested hit in one or more screens of this group. Calls follow the shape of the dose curve; as a rule, active = well fitted curve in the direction sought with a large enough effect; inconclusive = small, poorly fitted or top-dose-only effect, or another doubt; inactive = no such curve, though single readings can be large; an effect the other way counts as inactive or inconclusive. % is scaled to controls: 0 for no effect and ±100 for the full control effect; potency is read from the fitted curve at half-maximal effect.

What do the screens show for `COc1ccccc1N1CCN(Cc2cnc3ccc(Cl)cn23)CC1`?
DT40 TDP1 no CPT: 13µM*; VP16 counter: -4.5%; TDP1 cell CPT: 23.1µM*; RORg inh: -0.4%

Results for COc1ccc(N(CC(=O)Nc2ccc(OC)cc2OC)S(=O)(=O)c2ccccc2)cc1 ?
TDP1 block: -2.4%; DT40 TDP1 no CPT: 18.4µM*; VP16 counter: 4.0%; TDP1 cell CPT: 23.1µM*; RORg inh: -15.6%

What do the screens show for `CSc1nc(-c2ccc(Cl)cc2)nc(N)c1C#N`?
DT40 TDP1 no CPT: -0.2%; VP16 counter: 7.7%; TDP1 cell CPT: -2.1%; RORg inh: -18.0%

What do the screens show for `O=C(NC1CCCCC1)[C@H](O)[C@@H](O)C(=O)NC1CCCCC1`?
TDP1 block: -2.1%; DT40 TDP1 no CPT: -0.8%; VP16 counter: -1.6%; TDP1 cell CPT: 8.1%; RORg inh: -1.0%

Results for COc1cc(OC)cc(C(=O)Oc2c(Sc3ccccc3)c(C)nn2C(C)(C)C)c1 ?
TDP1 block: 0.0%; DT40 TDP1 no CPT: inconclusive; TDP1 cell CPT: inconclusive

How did COc1ccc(-n2c(C)c(C(C)=O)c(C(C)=O)c2C)cc1OC do in these assays?
TDP1 block: 3.0%; DT40 TDP1 no CPT: -20.9%; VP16 counter: -1.5%; TDP1 cell CPT: -16.7%; RORg inh: 4.9%

How did Cc1nc2ccccc2c2nc(NC(=O)Cc3ccccc3)nn12 do in these assays?
TDP1 block: 4.4%; DT40 TDP1 no CPT: -12.6%; VP16 counter: -9.9%; TDP1 cell CPT: -7.8%; RORg inh: 3.7%

Results for CNc1ncnc2ccc(-c3ccccc3C)cc12 ?
DT40 TDP1 no CPT: 23.1µM*; VP16 counter: inconclusive; TDP1 cell CPT: 13µM*; RORg inh: 42.3%

Results for O=C(Cn1c(=O)oc2cc(S(=O)(=O)N3CCCC3)ccc21)NCc1ccc(Cl)cc1 ?
TDP1 block: 5.1%; DT40 TDP1 no CPT: 20.6µM*; TDP1 cell CPT: 16.4µM*

How did Cn1c(/C=C/c2ccccc2[N+](=O)[O-])nc2ccccc2c1=O do in these assays?
TDP1 block: 5.01µM*; DT40 TDP1 no CPT: inconclusive; VP16 counter: 0.6%; TDP1 cell CPT: inconclusive; RORg inh: 32.4%

What do the screens show for `O=C(NCc1ccc(OC(F)(F)F)cc1)C1CC2Cn3c(nc4ccccc43)C2N1Cc1ccccc1` (centres undefined)?
DT40 TDP1 no CPT: inconclusive; VP16 counter: -1.2%; TDP1 cell CPT: inconclusive; RORg inh: -16.7%

What do the screens show for `C/C(=N\NC(=O)CSCc1ccc([N+](=O)[O-])cc1)c1cccc(Br)c1`?
TDP1 block: 7.9%; DT40 TDP1 no CPT: 18.4µM*; VP16 counter: inconclusive; TDP1 cell CPT: 10.3µM*; RORg inh: 35.9%

Results for COc1ccc(NC(=O)C(c2ccc(C(F)(F)F)cc2)n2c(=O)c(-c3cc4ccccc4[nH]3)nc3ccccc32)cc1 (centres undefined) ?
DT40 TDP1 no CPT: inconclusive; TDP1 cell CPT: 18.4µM*

Results for Nc1nc(CN2CCN(c3ccccn3)CC2)nc(Nc2ccc(Cl)cc2)n1 ?
TDP1 block: 5.7%; DT40 TDP1 no CPT: 6.51µM*; VP16 counter: -15.9%; TDP1 cell CPT: inconclusive; RORg inh: 24.1%

Results for CCCCSc1nc2sc3c(c2c(=O)n1-c1ccccc1)CCN(C)C3 ?
DT40 TDP1 no CPT: 7.31µM*; VP16 counter: 1.1%; TDP1 cell CPT: 9.2µM*; RORg inh: 6.5%

What do the screens show for `Nc1nc(N)c2nc(-c3ccccc3)c(N)nc2n1`?
TDP1 block: 8.2%; DT40 TDP1 no CPT: 2.06µM*; VP16 counter: inconclusive; TDP1 cell CPT: 15µM*; RORg inh: inconclusive

What do the screens show for `O=[N+]([O-])c1cccc(S(=O)(=O)Nc2ccc(S(=O)(=O)Nc3nccs3)cc2)c1`?
DT40 TDP1 no CPT: -1.3%; TDP1 cell CPT: -7.6%
